Experimental data as given in PubChem BioAssay (NCI).
Compounds without any hit were thinned out: in the full panel of roughly 83,000, 20% have a hit.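 Cells were grown in 96-well plates and exposed to the test compound at a single concentration for 48 hours; results are reported as percent growth, with values below 10 considered active.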 Unmarked numbers belong to inactive results. Calls of active or inactive are those of the source.

Tested on: HL-60(TB) leukemia
Assay: NCI-60 one-dose screen, 48 h (100 = growth as untreated, 0 = no growth, -100 = all killed)
Details: 10 µM unless noted

SMILES | growth
COc1cc(C2CC(=O)c3ccccc3N2)cc(OC)c1OC (configuration not stated) | 98.8%
COc1cccc(/C=C2\COc3ccc(O)cc3C2=O)c1 | -20.1% (active)
CC(C)CC(=O)C(CCc1ccccn1)C(C)C (configuration not stated) | 108%
O=C(Nc1cccc(-n2cc(-c3ccncc3)c(-c3ccc(Cl)c(O)c3)n2)c1)c1ccc(N2CCOCC2)c(C(F)(F)F)c1 | 51.6%
O=C1CSC(=S)N1CCc1ccc(O)cc1 | 92%
CC(=O)Oc1ccc(C2OC(c3ccc4ccccc4c3OC(C)=O)=NN2C(C)=O)c(OC(C)=O)c1 (configuration not stated) | -30.7% (active)
Cc1ccc(CSCc2ccc(C(=O)NC3CC3)o2)cc1 | 59.5%
Nc1cc2c(cc1Br)-c1c(C(=O)O)cccc1C2O (configuration not stated) | 77.8%
O=c1[nH]c(=S)[nH]c2nc[nH]c12 | 87%
O=C1C=CC(=O)N1Cc1ccco1 | 108%
O=C(N/N=C/c1c(Cl)cccc1Cl)c1ccccc1Nc1ccnc(C(F)(F)F)c1 | 96.5%
COc1cc(C=O)ccc1OC1OC(COC(C)=O)C(OC(C)=O)C(OC(C)=O)C1OC(C)=O (configuration not stated) | 106%
